# Test results as given in PubChem BioAssay (NCI).
# This is part of a sample that, as a whole, favours compounds with a hit. Of some 83,000 tested, about 20% had one in any assay.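 Negative percent growth values reflect cell death: -40 means 40% of the cells present at the start died, and -100 means all died.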 Values without a mark were called inactive. Active and inactive are the calls of the source. How the source made its calls: active means growth percent below 10; inactive means the rest.
# Key:
# Experiment in all cases: NCI-60 one-dose screen, 48 h (100 = growth as untreated, 0 = no growth, -100 = all killed)
# Conditions in all cases: 10 µM unless noted
# T-47D breast = system: T-47D breast
# BT-549 breast = system: BT-549 breast
# MDA-MB-435 melanoma = system: MDA-MB-435 melanoma
# SW-620 colon = system: SW-620 colon
# MCF7 breast = system: MCF7 breast
# HCT-116 colon = system: HCT-116 colon
# KM12 colon = system: KM12 colon
# HCC-2998 colon = system: HCC-2998 colon
SMILES,growth (T-47D breast),growth (BT-549 breast),growth (MDA-MB-435 melanoma),growth (SW-620 colon),growth (MCF7 breast),growth (HCT-116 colon),growth (KM12 colon),growth (HCC-2998 colon)
O=[N+]([O-])c1cccc(-c2cc(-c3cc(Br)ccc3O)[nH]n2)c1,21.1%,24.1%,13.5%,28.1%,6.17% (active),13.5%,12.5%,–
O=C(c1ccncc1)N1N=C(c2ccc(Cl)cc2)CC1c1c[nH]c2ccccc12 (stereo unspecified),74.8%,92.8%,99.9%,–,70.2%,94.3%,96.8%,105%
CN(C)C/C=C/C(=O)Nc1cc2c(Nc3ccc(F)c(Cl)c3F)ncnc2cc1OCCOC(F)F,-1.23% (active),5.73% (active),5.61% (active),–,20%,2.2% (active),44.6%,41.1%
CC/C=C\C[C@H]1C/C=C2/C(=O)C(Cl)=C[C@@H]2C/C=C\CCCC(=O)O1,-16.1% (active),-75% (active),-74.8% (active),-74.8% (active),-40.4% (active),-81% (active),-74.3% (active),–
O=C(O)Cc1ccc2c(c1)Cc1cccnc1O2,89.3%,101%,103%,–,94.6%,100%,98.7%,99%
CCC(=O)Nc1ccccc1C#C/C=C\C#Cc1ccccc1SC,57.2%,71.6%,-16.5% (active),35.3%,62.2%,41.6%,43.5%,–
CC/C=C\C/C=C\C[C@H](O)C/C=C1/C(=O)C=C[C@H]1C/C=C\CCC(=O)OC,16.7% [8.25 µM],14.6% [8.25 µM],-14.1% [8.25 µM] (active),6.55% [8.25 µM] (active),28.1% [8.25 µM],-41.6% [8.25 µM] (active),3.51% [8.25 µM] (active),–
COc1ccc(/C=C\c2cc(OC)c(OC)c(OC)c2)c(NS(=O)(=O)c2ccc(C(C)(C)C)cc2)c1O,72.2%,37.7%,-17% (active),–,10.1%,13.4%,12.1%,19.5%
COC(=O)CCCCCN=Cc1c(O)c(O)c(C(C)C)c2cc(C)c(-c3c(C)cc4c(C(C)C)c(O)c(O)c(C=NCCCCCC(=O)OC)c4c3O)c(O)c12,11.8%,35.1%,21.1%,–,12.9%,9.82% (active),19.7%,30.2%
NC(=O)c1cccc(N2Cc3ccccc3OC3=C2C(=O)c2c(O)ccc(O)c2C3=O)c1,-36.9% (active),-56.8% (active),-27.3% (active),-66.6% (active),-22.3% (active),-69.1% (active),-48.9% (active),–
CC(C)(C)OC(=O)N1C/C(=C\c2cccs2)C(=O)/C(=C/c2cccs2)C1,82.5%,97.6%,99.7%,84.5%,39.1%,63.5%,97.2%,–
C=C1C(=O)O[C@H]2[C@H]1CC/C(COC(=O)NCCc1ccc(OC)cc1)=C\CC[C@@]1(C)O[C@@H]21,-5.43% (active),8.9% (active),21.5%,-65.6% (active),2.77% (active),-58.4% (active),56.9%,–
OCc1c(-c2ccccc2)nc2sccn12,104%,59.3%,114%,98.3%,103%,104%,97.6%,–
COc1ccc(NC(=O)CSc2nc3ccc(Cl)cc3c(=O)n2-c2ccccc2C(F)(F)F)c(OC)c1OC,61.9%,72.8%,92.3%,–,78.9%,70.1%,95.7%,99%
O=C1CCCCC=C1C[N+](=O)[O-],70.3%,97.2%,92.9%,39.6%,84.4%,62.5%,105%,–
CCOC(=O)[C@H](CSSc1ncnc2cc[nH]c12)NC(=O)[C@@H](C)c1ccc2cc(OC)ccc2c1,23.3%,46.3%,24.4%,19.3%,8.81% (active),11.1%,23.5%,–
CN(C)c1ncc(-c2ccc(C(F)(F)F)cc2)c(NC2CCCCCC2)n1,35.1%,90.3%,65.4%,–,41.2%,44.1%,54.4%,72.2%
CC(C)(C)c1cc(-c2nc3ccc(N4CCN(CCO)CC4)cc3[nH]2)cc(C(C)(C)C)c1O,60.6%,92%,6.38% (active),9.88% (active),35.6%,25.3%,18.2%,–

SMILES,growth (T-47D breast),growth (BT-549 breast),growth (MDA-MB-435 melanoma),growth (SW-620 colon),growth (MCF7 breast),growth (HCT-116 colon),growth (KM12 colon),growth (HCC-2998 colon)
COc1ccc(-c2nc3sccn3c2-c2ccnc(NCCCNS(=O)(=O)c3ccc4ccccc4c3)n2)cc1,32.6%,65.3%,50%,105%,52.2%,60.2%,50.1%,–
Nc1cccc2c1CN(C1CCC(=O)NC1=O)C2=O (stereo unspecified),97.5%,105%,101%,95.6%,94.5%,114%,98.1%,–
Nc1ccc(S(=O)(=O)c2ccc(Cl)cc2)cc1,104%,97.2%,121%,–,99.3%,97.2%,93.4%,102%
Nc1c(C(=O)c2ccc(F)cc2)sc2nc3c(cc12)CCCC3,79.9%,90.7%,22.5%,81%,80.4%,72.2%,66.2%,–
CCOC(=O)CC(C#N)(CC(=O)OCC)C(=O)OCC,105%,106%,94.8%,–,101%,102%,–,109%
Cc1cc(C)c(NC(=O)c2sc3nc4c(cc3c2N)CN(Cc2ccccc2)CC4)c(C)c1,27.4%,52.2%,-18.6% (active),23.7%,17.6%,22.6%,19.4%,–
COc1ccc(/C=C/C(=O)c2ccc(NC(=O)CN3CCN(c4cc5c(cc4F)c(=O)c(C(=O)O)cn5C4CC4)CC3)cc2)cc1,98.7%,92.6%,98.6%,–,91.9%,25.1%,106%,100%
Nc1nc(-c2ccccc2)cs1,96.7%,116%,107%,–,94.4%,94.8%,–,104%
Cc1ccc(Cn2c(-c3cccs3)nc3ccccc32)cc1,72.5%,128%,111%,81.2%,87.7%,76.5%,96%,–
Clc1ccc(/C=C/c2nc(N3CCOCC3)c3nc(Cl)c(Cl)cc3n2)cc1,73%,93.6%,98.1%,–,56.8%,83.7%,114%,94.4%
Clc1nc2ccccc2nc1CI,108%,92%,89.2%,–,91.1%,23%,104%,117%
CC(=O)Nc1ccc(S(=O)(=O)NC(CCC(=O)Nc2ccc(Cl)cc2)C(=O)O)cc1 (stereo unspecified),80.4%,–,85.2%,99.6%,84.8%,102%,94.5%,103%
CC(=O)Nc1ccc(S(=O)(=O)N2C(=O)CCC2C(=O)Nc2ccc(Br)cc2)cc1 (stereo unspecified),1.46% (active),–,27.6%,38.2%,9.58% (active),19.5%,–,49.4%
CCC(=O)Oc1cc(/C=C/C(=O)O[C@H]2C[C@H]3CN4CCc5c([nH]c6cc(OC)ccc56)[C@@H]4C[C@@H]3[C@@H](C(=O)OC)[C@@H]2OC)ccc1OC,60.6%,–,67.1%,83%,48.2%,53.3%,95.3%,115%
O=C(N/N=C/c1c(Cl)cccc1Cl)c1ccccc1Nc1ccnc(C(F)(F)F)c1,51.8%,–,82.9%,–,46%,64.9%,74.7%,71.5%
Cc1ccc(C2=NN(c3ccc(S(=O)(=O)NC(=O)NCc4ccccc4)cc3)C(c3ccc(N(C)C)cc3)C2)c(C)c1 (stereo unspecified),47.3%,40.9%,1% (active),–,28.9%,39.7%,34.5%,27.7%
CCNC(=O)C1CCCN1C(=O)C(CCCN=C(N)N)NC(=O)C(CC(C)C)NC(=O)C(CC(C)C)NC(=O)C(Cc1ccc(O)cc1)NC(=O)C(CO)NC(=O)C(Cc1c[nH]c2ccccc12)NC(=O)C(Cc1cnc[nH]1)NC(=O)C1CCC(=O)N1 (stereo unspecified),104%,113%,105%,–,86.1%,95.2%,104%,94.4%
